This is part of a sample that, as a whole, favours compounds with a hit. Of some 79,000 tested, about 15% had one in any assay. Calls of active or inactive are those of the source. No stated cut-off is given here; in the data, active means growth inhibition above about 70%; inactive means the rest.
What was measured:
[1] = NCI Yeast Anticancer Drug Screen. Data for the mlh1 strain (AID 171);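 further: 0% = growth of vehicle-treated control cultures of the same strain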; settings: S. cerevisiae mlh1 strain growth inhibition, hits give high values
Outline: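 Inhibition values reflect reduced yeast growth in the presence of compound, referenced to vehicle controls, using a strain chosen for its alteration in DNA repair or cell cycle control.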

[2] = NCI Yeast Anticancer Drug Screen. Data for the sgs1 strain (AID 173);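 further: 0% = growth of vehicle-only control cultures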; settings: S. cerevisiae sgs1 mutant, hits give high values
Outline: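 Vehicle-treated cultures served as reference for growth inhibition of a yeast strain altered in DNA damage repair or cell cycle control after compound exposure.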

[3] = NCI Yeast Anticancer Drug Screen. Data for the mlh1 rad18 strain (AID 175); settings: S. cerevisiae mlh1 rad18 strain growth inhibition, hits give high values
Outline: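 Inhibition values reflect reduced growth of mutant yeast versus vehicle-treated controls following compound exposure; the mutations affect DNA damage repair.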

[4] = NCI Yeast Anticancer Drug Screen. Data for the rad18 strain (AID 177); settings: S. cerevisiae rad18 mutant growth inhibition, hits give high values
Outline: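 Steps: expose repair-mutant yeast to compound; measure growth; express as inhibition relative to vehicle control.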

[5] = NCI Yeast Anticancer Drug Screen. Data for the wt1 strain (AID 149);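 further: 0% = growth of vehicle-treated wt1 cultures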; settings: S. cerevisiae wt1 strain (SPY 50644) growth inhibition, hits give high values
Outline: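 Yeast wt1 strain exposed to compounds; growth inhibition measured relative to vehicle-treated controls.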

[6] = NCI Yeast Anticancer Drug Screen. Data for the rad50EPP+ strain (AID 151);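 further: 0% = growth of vehicle-treated control cultures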; settings: S. cerevisiae rad50 mutant strain, hits give high values
Outline: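 Genetically defined yeast (rad50EPP+, DNA damage repair alteration) is grown with compound, and inhibition of growth is expressed relative to vehicle-treated controls.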

[7] = NCI Yeast Anticancer Drug Screen. Data for the mgt1 strain (AID 153); settings: S. cerevisiae mgt1 mutant growth inhibition, hits give high values
Outline: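 In the mgt1 strain, test compounds were added and growth inhibition was determined relative to vehicle-treated controls.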

[8] = NCI Yeast Anticancer Drug Screen. Data for the rad50 strain (AID 155);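 further: 0% = growth of vehicle-only cultures of the same strain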; settings: S. cerevisiae rad50 strain growth inhibition, hits give high values
Outline: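 Yeast carrying a defined DNA repair defect were exposed to test compounds, and growth was compared with vehicle-treated controls to give percent inhibition.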

[9] = NCI Yeast Anticancer Drug Screen. Data for the mec2-1 strain (AID 157); settings: S. cerevisiae mec2-1 strain, hits give high values
Outline: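 Each compound was tested on mec2-1 yeast, a strain altered in DNA damage repair or cell cycle control. Growth inhibition is reported relative to vehicle.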

[10] = NCI Yeast Anticancer Drug Screen. Data for the rad14 strain (AID 159);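 further: 0% = growth of vehicle-treated control cultures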; settings: S. cerevisiae rad14 strain growth inhibition, hits give high values
Outline: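 Yeast cells carrying a defined DNA-repair defect were exposed to compounds, and growth inhibition was calculated relative to vehicle-treated control cultures.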

[11] = NCI Yeast Anticancer Drug Screen. Data for the sgs1 mgt1 strain (AID 161);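 further: 0% = growth of cultures given vehicle only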; settings: S. cerevisiae sgs1 mgt1 strain, hits give high values
Outline: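 Inhibition of yeast growth, normalised to vehicle-treated controls, is reported for a strain bearing genetic alterations in DNA damage repair.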

[12] = NCI Yeast Anticancer Drug Screen. Data for the CLN2oe strain (AID 163);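 further: 0% = growth of vehicle-only control cultures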; settings: S. cerevisiae CLN2oe strain, hits give high values
Outline: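 First, the altered yeast strain was treated with each compound; second, its growth was measured; finally, inhibition was derived by comparison with vehicle controls.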

[13] = NCI Yeast Anticancer Drug Screen. Data for the cln2 rad14 strain (AID 165);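 further: 0% = growth equal to vehicle treated cultures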; settings: S. cerevisiae cln2 rad14 strain, hits give high values
Outline: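 Test compounds were added to cln2 rad14 yeast cultures; inhibition of growth was then determined by comparison with vehicle treatment.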

[14] = NCI Yeast Anticancer Drug Screen. Data for the bub3 strain (AID 167); settings: S. cerevisiae bub3 mutant strain, hits give high values
Outline: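 Compounds were applied to a genetically altered yeast strain carrying a cell-cycle control defect. Growth inhibition was scored against vehicle-treated controls.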

[15] = NCI Yeast Anticancer Drug Screen. Data for the wt2 strain (AID 169);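 further: 0% = growth of vehicle-treated yeast cultures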; settings: S. cerevisiae wt2 strain growth inhibition, hits give high values
Outline: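 The panel's yeast strains carry defined changes in DNA repair or cell cycle genes. Each strain is grown with compound, and growth loss is scored relative to vehicle.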

[16] = at 5.0 µM (retest, dose inferred, filed as 0.5)
[17] = at 50.0 µM (retest, dose inferred, filed as 5.0)

Measured: growth inhibition

O=C1C2=C(c3ccccc31)C(c1ccccc1)N1C(=O)CSC1=N2 (centres undefined)
inactive: [1]; at 1.2 µM 3% | [1]; at 3.7 µM -8% | [1]; at 11.0 µM 1% | [1]; at 33.0 µM 32% | [2]; at 1.2 µM -8% | [2]; at 3.7 µM -14% | [2]; at 11.0 µM 13% | [2]; at 33.0 µM 41% | [3]; [16] -27% | [3]; [17] 42% | [3]; at 50.0 µM 51% | [4]; at 1.2 µM -1% | [4]; at 3.7 µM 10% | [4]; at 11.0 µM 14% | [4]; at 33.0 µM 31%
active: [1]; at 100.0 µM 84% | [2]; at 100.0 µM 77% | [4]; at 100.0 µM 72%

O/N=c1/ccn(O)c2ccccc12
inactive: [5]; at 1.2 µM 0% | [5]; at 3.7 µM 8% | [5]; at 11.0 µM 20% | [5]; at 33.0 µM 43% | [5]; at 100.0 µM 61% | [7]; at 1.2 µM -1% | [7]; at 3.7 µM 7% | [7]; at 11.0 µM 23% | [7]; at 33.0 µM 51% | [9]; at 1.2 µM 51% | [12]; at 1.2 µM -8% | [12]; at 3.7 µM -5% | [12]; at 11.0 µM 8% | [12]; at 33.0 µM 37% | [12]; at 100.0 µM 58% | [14]; at 1.2 µM -5% | [14]; at 3.7 µM 5% | [14]; [16] 11% | [14]; at 11.0 µM 24% | [14]; at 33.0 µM 54% | [15]; at 1.2 µM -1% | [15]; at 3.7 µM 14% | [15]; at 11.0 µM 20% | [15]; at 33.0 µM 39% | [15]; at 100.0 µM 58% | [1]; at 1.2 µM 2% | [1]; at 3.7 µM 15% | [1]; at 11.0 µM 30% | [1]; at 33.0 µM 53%
active: [6]; at 1.2 µM 87% | [6]; at 3.7 µM 96% | [6]; at 11.0 µM 97% | [6]; at 33.0 µM 97% | [6]; at 100.0 µM 97% | [7]; at 100.0 µM 84% | [8]; at 1.2 µM 74% | [8]; at 3.7 µM 96% | [8]; [16] 89% | [8]; at 11.0 µM 95% | [8]; at 33.0 µM 96% | [8]; [17] 95% | [8]; at 50.0 µM 96.3% | [8]; at 100.0 µM 96% | [9]; at 3.7 µM 97% | [9]; [16] 94% | [9]; at 11.0 µM 98% | [9]; at 33.0 µM 98% | [9]; [17] 98% | [9]; at 50.0 µM 97.5% | [9]; at 100.0 µM 98% | [10]; at 1.2 µM 96% | [10]; at 3.7 µM 99% | [10]; at 11.0 µM 99% | [10]; at 33.0 µM 99% | [10]; at 100.0 µM 99% | [11]; [16] 87% | [11]; [17] 95% | [11]; at 50.0 µM 97% | [13]; [16] 98% | [13]; [17] 99% | [13]; at 50.0 µM 98.8% | [14]; [17] 72% | [14]; at 50.0 µM 83.2% | [14]; at 100.0 µM 79% | [1]; at 100.0 µM 83% | [2]; at 1.2 µM 85% | [2]; at 3.7 µM 94% | [2]; at 11.0 µM 96% | [2]; at 33.0 µM 96% | [2]; at 100.0 µM 96% | [3]; [16] 82% | [3]; [17] 97% | [3]; at 50.0 µM 97.5% | [4]; at 1.2 µM 96% | [4]; at 3.7 µM 98% | [4]; at 11.0 µM 97% | [4]; at 33.0 µM 97% | [4]; at 100.0 µM 97%

NC(N)=NC(N)=Nc1ccccc1 (tested in a mixture with another compound)
inactive: [5]; at 1.2 µM -1% | [5]; at 3.7 µM -1% | [5]; at 11.0 µM 0% | [5]; at 33.0 µM 11% | [5]; at 100.0 µM 32% | [6]; at 1.2 µM -1% | [6]; at 3.7 µM -2% | [6]; at 11.0 µM -16% | [6]; at 33.0 µM -9% | [6]; at 100.0 µM 18% | [7]; at 1.2 µM -1% | [7]; at 3.7 µM -2% | [7]; at 11.0 µM 0% | [7]; at 33.0 µM 6% | [7]; at 100.0 µM 41% | [8]; at 1.2 µM 2% | [8]; at 3.7 µM -3% | [8]; [16] -2% | [8]; at 11.0 µM 1% | [8]; at 33.0 µM 1% | [8]; [17] 7% | [8]; at 50.0 µM 56.6% | [8]; at 100.0 µM 55% | [9]; at 1.2 µM 3% | [9]; at 3.7 µM 3% | [9]; [16] 4% | [9]; at 11.0 µM 4% | [9]; at 33.0 µM 12% | [9]; [17] 16% | [9]; at 50.0 µM 35.7% | [9]; at 100.0 µM 48% | [10]; at 1.2 µM -1% | [10]; at 3.7 µM -15% | [10]; at 11.0 µM -11% | [10]; at 33.0 µM -19% | [10]; at 100.0 µM 60% | [11]; [16] 3% | [11]; [17] -6% | [11]; at 50.0 µM 66.8% | [12]; at 1.2 µM -2% | [12]; at 3.7 µM -6% | [12]; at 11.0 µM -13% | [12]; at 33.0 µM -1% | [12]; at 100.0 µM 37% | [13]; [16] 33% | [13]; [17] -77% | [13]; at 50.0 µM 23.6% | [14]; at 1.2 µM -7% | [14]; at 3.7 µM 2% | [14]; [16] 20% | [14]; at 11.0 µM 10% | [14]; at 33.0 µM 9% | [14]; [17] 6% | [14]; at 50.0 µM 49.8% | [14]; at 100.0 µM 29% | [15]; at 1.2 µM -1% | [15]; at 3.7 µM -1% | [15]; at 11.0 µM 3% | [15]; at 33.0 µM 20% | [1]; at 1.2 µM 5% | [1]; at 3.7 µM 4% | [1]; at 11.0 µM 5% | [1]; at 33.0 µM -13% | [1]; at 100.0 µM 41% | [2]; at 1.2 µM 2% | [2]; at 3.7 µM 7% | [2]; at 11.0 µM 20% | [2]; at 33.0 µM 49% | [3]; [16] -4% | [3]; [17] -9% | [3]; at 50.0 µM 47% | [4]; at 1.2 µM 3% | [4]; at 3.7 µM -3% | [4]; at 11.0 µM 3% | [4]; at 33.0 µM 6% | [4]; at 100.0 µM 61%
active: [15]; at 100.0 µM 77% | [2]; at 100.0 µM 90%

From PubChem BioAssay (NCI)
